Data from PubChem BioAssay AID1159580 (chemical genetic matrix, 2015).
Values joined by “and” are separate entries in the source; they are usually repeats but may differ in a detail not shown here. Identical values can stand only once. Among all 5,500 compounds or so, about 2,000 (36%) were called active. Inconclusive results (about 18%) are left out. Cut-off read from the data, not from the text of the source: active = normalized growth mostly below about 0.91 (no sharp cut-off); inconclusive = no clear call, values can overlap the other calls; inactive = mostly above about 0.92. This is one part of the list.

Experiment: chemical genetic growth profiling, strain panel (AID 1159580);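 note: tested at 20 µM; growth read once vehicle control cultures reached saturation at 30 °C; 1 = growth at the plate median or of vehicle wells; lower values mean less growth of the strain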
Conditions: growth OD

Measured: normalized growth

COc1ccc(C(=O)O)cc1OC
inactive: S. cerevisiae deletion strains, locus YAL013W, strain DEP1, stronger effect = lower value 1.02 | S. cerevisiae deletion strains, locus YAL021C, strain ccr4, stronger effect = lower value 0.981 | S. cerevisiae deletion strains, locus YAL026C, strain drs2, stronger effect = lower value 0.996 | S. cerevisiae deletion strains, locus YAL030W, strain snc1, stronger effect = lower value 0.995 | S. cerevisiae deletion strains, locus YBL061C, strain skt5, stronger effect = lower value 1 | S. cerevisiae deletion strains, locus YBR009C, strain hhf1, stronger effect = lower value 1.01 | S. cerevisiae deletion strains, locus YBR021W, strain FUR4, stronger effect = lower value 1.02 | S. cerevisiae deletion strains, locus YBR023C, strain chs3, stronger effect = lower value 1.01 | S. cerevisiae deletion strains, locus YBR171W, strain sec66, stronger effect = lower value 0.996 | S. cerevisiae deletion strains, locus YBR229C, strain ROT2, stronger effect = lower value 1 | S. cerevisiae deletion strains, locus YBR231C, strain swc5, stronger effect = lower value 0.996 | S. cerevisiae deletion strains, locus YBR279W, strain paf1, stronger effect = lower value 0.997 | S. cerevisiae deletion strains, locus YCL011C, strain gbp2, stronger effect = lower value 1 | S. cerevisiae deletion strains, locus YCL016C, strain dcc1, stronger effect = lower value 1 | S. cerevisiae deletion strains, locus YCL029C, strain bik1, stronger effect = lower value 0.992 | S. cerevisiae deletion strains, locus YCL069W, strain vba3, stronger effect = lower value 1 | S. cerevisiae deletion strains, locus YCR088W, strain abp1, stronger effect = lower value 0.996 | S. cerevisiae deletion strains, locus YDL005C, strain med2, stronger effect = lower value 0.996 | S. cerevisiae deletion strains, locus YDL035C, strain GPR1, stronger effect = lower value 1.08 | S. cerevisiae deletion strains, locus YDL040C, strain nat1, stronger effect = lower value 0.997 | S. cerevisiae deletion strains, locus YDL074C, strain BRE1, stronger effect = lower value 1.17 | S. cerevisiae deletion strains, locus YDL101C, strain DUN1, stronger effect = lower value 1 | S. cerevisiae deletion strains, locus YDL185W, strain tfp1, stronger effect = lower value 0.988 | S. cerevisiae deletion strains, locus YDL192W, strain arf1, stronger effect = lower value 1.03 | S. cerevisiae deletion strains, locus YDR001C, strain nth1, stronger effect = lower value 0.994 | S. cerevisiae deletion strains, locus YDR069C, strain doa4, stronger effect = lower value 1.01 | S. cerevisiae deletion strains, locus YDR101C, strain arx1, stronger effect = lower value 1.01 | S. cerevisiae deletion strains, locus YDR137W, strain rgp1, stronger effect = lower value 1.02 | S. cerevisiae deletion strains, locus YDR159W, strain sac3, stronger effect = lower value 0.964 | S. cerevisiae deletion strains, locus YDR162C, strain NBP2, stronger effect = lower value 1.04 | S. cerevisiae deletion strains, locus YDR195W, strain ref2 0.908 | S. cerevisiae deletion strains, locus YDR297W, strain sur2, stronger effect = lower value 1 | S. cerevisiae deletion strains, locus YDR318W, strain mcm21, stronger effect = lower value 1 | S. cerevisiae deletion strains, locus YDR334W, strain swr1, stronger effect = lower value 0.998 | S. cerevisiae deletion strains, locus YDR335W, strain msn5, stronger effect = lower value 1 | S. cerevisiae deletion strains, locus YDR388W, stronger effect = lower value 1 | S. cerevisiae deletion strains, locus YDR392W, strain spt3, stronger effect = lower value 0.984 | S. cerevisiae deletion strains, locus YDR502C, strain sam2, stronger effect = lower value 0.991 | S. cerevisiae deletion strains, locus YEL003W, strain gim4, stronger effect = lower value 0.992 | S. cerevisiae deletion strains, locus YEL037C, strain rad23, stronger effect = lower value 0.989 | S. cerevisiae deletion strains, locus YEL061C, strain CIN8 (second series), stronger effect = lower value 0.998 | S. cerevisiae deletion strains, locus YER015W, strain faa2, stronger effect = lower value 0.992 | S. cerevisiae deletion strains, locus YER016W, strain bim1, stronger effect = lower value 1.01 | S. cerevisiae deletion strains, locus YER110C, stronger effect = lower value 0.978 | S. cerevisiae deletion strains, locus YER111C, strain swi4, stronger effect = lower value 1.01 | S. cerevisiae deletion strains, locus YER155C, strain BEM2 (second series), stronger effect = lower value 0.988 | S. cerevisiae deletion strains, locus YER155C, strain BEM2, stronger effect = lower value 0.994 | S. cerevisiae deletion strains, locus YER167W, strain BCK2, stronger effect = lower value 0.999 | S. cerevisiae deletion strains, locus YFR010W, strain ubp6, stronger effect = lower value 0.993 | S. cerevisiae deletion strains, locus YGL078C, strain dbp3, stronger effect = lower value 0.99 | S. cerevisiae deletion strains, locus YGL086W, strain mad1, stronger effect = lower value 1.01 | S. cerevisiae deletion strains, locus YGL167C, strain pmr1, stronger effect = lower value 0.999 | S. cerevisiae deletion strains, locus YGL173C, strain kem1, stronger effect = lower value 0.998 | S. cerevisiae deletion strains, locus YGL227W, strain vid30, stronger effect = lower value 1.03 | S. cerevisiae deletion strains, locus YGL240W, strain doc1, stronger effect = lower value 0.998 | S. cerevisiae deletion strains, locus YGL248W, strain PDE1, stronger effect = lower value 1.05 | S. cerevisiae deletion strains, locus YGL253W, strain hxk2, stronger effect = lower value 1.01 | S. cerevisiae deletion strains, locus YGR078C, strain PAC10, stronger effect = lower value 1.04 | S. cerevisiae deletion strains, locus YGR135W, strain pre9, stronger effect = lower value 0.988 | S. cerevisiae deletion strains, locus YGR252W, strain gcn5, stronger effect = lower value 1.03 | S. cerevisiae deletion strains, locus YHR013C, strain ard1, stronger effect = lower value 0.978 | S. cerevisiae deletion strains, locus YHR027C, strain rpn1, stronger effect = lower value 1.01 | S. cerevisiae deletion strains, locus YHR030C, strain SLT2, stronger effect = lower value 1 and 0.99 | S. cerevisiae deletion strains, locus YHR079C, strain IRE1 (second series), stronger effect = lower value 0.987 | S. cerevisiae deletion strains, locus YHR079C, strain IRE1, stronger effect = lower value 0.961 | S. cerevisiae deletion strains, locus YHR094C, strain hxt1, stronger effect = lower value 0.972 | S. cerevisiae deletion strains, locus YHR129C, strain ARP1, stronger effect = lower value 1.03 | S. cerevisiae deletion strains, locus YHR142W, strain chs7, stronger effect = lower value 1.01 | S. cerevisiae deletion strains, locus YHR200W, strain rpn10, stronger effect = lower value 0.993 | S. cerevisiae deletion strains, locus YIL066C, strain RNR3, stronger effect = lower value 1.03 | S. cerevisiae deletion strains, locus YIL073C, strain SPO22, stronger effect = lower value 1.02 | S. cerevisiae deletion strains, locus YIL125W, strain kgd1, stronger effect = lower value 0.992 | S. cerevisiae deletion strains, locus YIR030C, strain dcg1, stronger effect = lower value 0.985 | S. cerevisiae deletion strains, locus YJL092W, strain hpr5, stronger effect = lower value 0.985 | S. cerevisiae deletion strains, locus YJL095W, strain BCK1 (second series), stronger effect = lower value 0.985 | S. cerevisiae deletion strains, locus YJL095W, strain BCK1, stronger effect = lower value 1.06 and 0.982 | S. cerevisiae deletion strains, locus YJL115W, strain asf1, stronger effect = lower value 0.995 | S. cerevisiae deletion strains, locus YJL129C, strain trk1, stronger effect = lower value 1.04 | S. cerevisiae deletion strains, locus YJL134W, strain LCB3, stronger effect = lower value 0.995 | S. cerevisiae deletion strains, locus YJL154C, strain vps35, stronger effect = lower value 0.992 | S. cerevisiae deletion strains, locus YJL164C, strain tpk1, stronger effect = lower value 1 | S. cerevisiae deletion strains, locus YJL166W, strain qcr8, stronger effect = lower value 1.01 | S. cerevisiae deletion strains, locus YJL168C, strain set2, stronger effect = lower value 0.993 | S. cerevisiae deletion strains, locus YJL187C, strain SWE1 (second series), stronger effect = lower value 1.02 | S. cerevisiae deletion strains, locus YJR066W, strain TOR1, stronger effect = lower value 0.996 | S. cerevisiae deletion strains, locus YKL009W, strain mrt4, stronger effect = lower value 1.02 | S. cerevisiae deletion strains, locus YKL068W, stronger effect = lower value 0.983 | S. cerevisiae deletion strains, locus YKL085W, strain MDH1 (second series), stronger effect = lower value 0.993 | S. cerevisiae deletion strains, locus YKL085W, strain MDH1, stronger effect = lower value 0.993 | S. cerevisiae deletion strains, locus YKL160W, strain elf1, stronger effect = lower value 1 | S. cerevisiae deletion strains, locus YKR001C, strain vps1, stronger effect = lower value 1.05 | S. cerevisiae deletion strains, locus YKR026C, strain gcn3, stronger effect = lower value 1 | S. cerevisiae deletion strains, locus YKR091W, strain srl3, stronger effect = lower value 0.996 | S. cerevisiae deletion strains, locus YLL001W, strain dnm1, stronger effect = lower value 0.997 | S. cerevisiae deletion strains, locus YLL026W, stronger effect = lower value 0.999 | S. cerevisiae deletion strains, locus YLL041C, strain sdh2, stronger effect = lower value 0.992 | S. cerevisiae deletion strains, locus YLR027C, strain aat2, stronger effect = lower value 1 | S. cerevisiae deletion strains, locus YLR039C, strain RIC1, stronger effect = lower value 1.22 | S. cerevisiae deletion strains, locus YLR058C, strain SHM2, stronger effect = lower value 1.01 | S. cerevisiae deletion strains, locus YLR102C, strain apc9, stronger effect = lower value 0.977 | S. cerevisiae deletion strains, locus YLR113W, strain HOG1, stronger effect = lower value 0.982 | S. cerevisiae deletion strains, locus YLR221C, strain rsa3, stronger effect = lower value 1.02 | S. cerevisiae deletion strains, locus YLR258W, strain gsy2, stronger effect = lower value 1.01 | S. cerevisiae deletion strains, locus YLR262C, strain YPT6 (second series), stronger effect = lower value 1.01 | S. cerevisiae deletion strains, locus YLR262C, strain YPT6, stronger effect = lower value 1.2 | S. cerevisiae deletion strains, locus YLR268W, strain sec22, stronger effect = lower value 1.05 | S. cerevisiae deletion strains, locus YLR320W, strain mms22, stronger effect = lower value 1 | S. cerevisiae deletion strains, locus YLR330W, strain CHS5, stronger effect = lower value 1.01 | S. cerevisiae deletion strains, locus YLR342W, strain FKS1 (second series), stronger effect = lower value 1.07 | S. cerevisiae deletion strains, locus YLR342W, strain FKS1, stronger effect = lower value 1 | S. cerevisiae deletion strains, locus YLR357W, strain rsc2, stronger effect = lower value 0.981 | S. cerevisiae deletion strains, locus YLR370C, strain arc18, stronger effect = lower value 1.01 | S. cerevisiae deletion strains, locus YLR371W, strain rom2, stronger effect = lower value 0.991 | S. cerevisiae deletion strains, locus YLR384C, strain iki3, stronger effect = lower value 1.01 | S. cerevisiae deletion strains, locus YLR418C, strain cdc73, stronger effect = lower value 1.07 | S. cerevisiae deletion strains, locus YML016C, strain PPZ1, stronger effect = lower value 1 | S. cerevisiae deletion strains, locus YML032C, strain rad52, stronger effect = lower value 0.998 | S. cerevisiae deletion strains, locus YML120C, strain ndi1, stronger effect = lower value 1.01 | S. cerevisiae deletion strains, locus YML124C, strain tub3, stronger effect = lower value 0.989 | S. cerevisiae deletion strains, locus YMR058W, strain fet3, stronger effect = lower value 1 | S. cerevisiae deletion strains, locus YMR078C, strain ctf18, stronger effect = lower value 0.982 | S. cerevisiae deletion strains, locus YMR125W, strain sto1, stronger effect = lower value 0.985 | S. cerevisiae deletion strains, locus YMR129W, stronger effect = lower value 0.93 | S. cerevisiae deletion strains, locus YMR205C, strain PFK2, stronger effect = lower value 1 | S. cerevisiae deletion strains, locus YMR223W, strain ubp8, stronger effect = lower value 1 | S. cerevisiae deletion strains, locus YMR231W, strain pep5, stronger effect = lower value 0.989 | S. cerevisiae deletion strains, locus YMR307W, strain GAS1, stronger effect = lower value 1.14 | S. cerevisiae deletion strains, locus YNL067W, strain RPL9B, stronger effect = lower value 1.01 | S. cerevisiae deletion strains, locus YNL071W, strain lat1, stronger effect = lower value 0.99 | S. cerevisiae deletion strains, locus YNL128W, strain TEP1, stronger effect = lower value 1.03 | S. cerevisiae deletion strains, locus YNL183C, strain NPR1, stronger effect = lower value 0.921 | S. cerevisiae deletion strains, locus YNL209W, strain ssb2, stronger effect = lower value 0.985 | S. cerevisiae deletion strains, locus YNL233W, strain BNI4, stronger effect = lower value 1.04 | S. cerevisiae deletion strains, locus YNL248C, strain rpa49, stronger effect = lower value 1 | S. cerevisiae deletion strains, locus YNL250W, strain rad50, stronger effect = lower value 0.952 | S. cerevisiae deletion strains, locus YNL271C, strain bni1, stronger effect = lower value 0.994 | S. cerevisiae deletion strains, locus YNL298W, strain CLA4, stronger effect = lower value 0.997 | S. cerevisiae deletion strains, locus YNL307C, strain MCK1, stronger effect = lower value 0.975 | S. cerevisiae deletion strains, locus YNL322C, strain KRE1 (second series), stronger effect = lower value 0.986 | S. cerevisiae deletion strains, locus YNR049C, strain mso1, stronger effect = lower value 0.987 | S. cerevisiae deletion strains, locus YNR052C, strain pop2, stronger effect = lower value 0.969 | S. cerevisiae deletion strains, locus YOL006C, strain TOP1, stronger effect = lower value 1.36 | S. cerevisiae deletion strains, locus YOL012C, strain htz1 0.898 | S. cerevisiae deletion strains, locus YOL147C, strain pex11, stronger effect = lower value 0.997 | S. cerevisiae deletion strains, locus YOR001W, strain rrp6, stronger effect = lower value 1.02 | S. cerevisiae deletion strains, locus YOR061W, strain CKA2, stronger effect = lower value 1.01 | S. cerevisiae deletion strains, locus YOR069W, strain VPS5, stronger effect = lower value 0.996 | S. cerevisiae deletion strains, locus YOR070C, strain gyp1, stronger effect = lower value 1 | S. cerevisiae deletion strains, locus YOR080W, strain dia2, stronger effect = lower value 0.996 | S. cerevisiae deletion strains, locus YOR083W, strain WHI5, stronger effect = lower value 0.996 | S. cerevisiae deletion strains, locus YOR106W, strain vam3, stronger effect = lower value 1.02 | S. cerevisiae deletion strains, locus YOR136W, strain idh2, stronger effect = lower value 0.995 | S. cerevisiae deletion strains, locus YOR144C, strain elg1, stronger effect = lower value 0.978 | S. cerevisiae deletion strains, locus YOR184W, strain ser1, stronger effect = lower value 1.07 | S. cerevisiae deletion strains, locus YOR231W, strain MKK1, stronger effect = lower value 0.979 | S. cerevisiae deletion strains, locus YOR265W, strain rbl2, stronger effect = lower value 0.995 | S. cerevisiae deletion strains, locus YOR270C, strain vph1, stronger effect = lower value 1.02 | S. cerevisiae deletion strains, locus YOR290C, strain snf2, stronger effect = lower value 1.02 | S. cerevisiae deletion strains, locus YOR316C, strain cot1, stronger effect = lower value 1.01 | S. cerevisiae deletion strains, locus YPL051W, strain arl3, stronger effect = lower value 0.993 | S. cerevisiae deletion strains, locus YPL078C, strain atp4, stronger effect = lower value 1 | S. cerevisiae deletion strains, locus YPL106C, strain sse1, stronger effect = lower value 0.975 | S. cerevisiae deletion strains, locus YPL240C, strain hsp82, stronger effect = lower value 1 | S. cerevisiae deletion strains, locus YPL256C, strain CLN2, stronger effect = lower value 0.973 | S. cerevisiae deletion strains, locus YPR119W, strain clb2, stronger effect = lower value 1 | S. cerevisiae deletion strains, locus YPR141C, strain kar3, stronger effect = lower value 0.976 | S. cerevisiae deletion strains, locus YPR163C, strain tif3, stronger effect = lower value 1.01 | S. cerevisiae deletion strains, locus YPR167C, strain met16, stronger effect = lower value 1.02 | S. cerevisiae deletion strains, strain wtn01, stronger effect = lower value 1.01 | S. cerevisiae strains, strain wild type, stronger effect = lower value 1.06
